# Assay results as given in the supplement of paper PMC12645437, “Orthogonal IMiD-Degron Pairs Induce Selective Protein Degradation in Cells” (ACS Chemical Biology, 2025).
# In all, about 8,300 sequences were measured (“log2 fold change of degron read counts, EGFP-low vs EGFP+ sorted cells (limma voom), compound-induced degradation”: median about -1.1, highest 2% from about 3.2 on). The list comes from a sample in which the highest values are over-represented; it also holds similar and randomly drawn sequences.
# T1: CRBN, Q96SW2
# T1 chain: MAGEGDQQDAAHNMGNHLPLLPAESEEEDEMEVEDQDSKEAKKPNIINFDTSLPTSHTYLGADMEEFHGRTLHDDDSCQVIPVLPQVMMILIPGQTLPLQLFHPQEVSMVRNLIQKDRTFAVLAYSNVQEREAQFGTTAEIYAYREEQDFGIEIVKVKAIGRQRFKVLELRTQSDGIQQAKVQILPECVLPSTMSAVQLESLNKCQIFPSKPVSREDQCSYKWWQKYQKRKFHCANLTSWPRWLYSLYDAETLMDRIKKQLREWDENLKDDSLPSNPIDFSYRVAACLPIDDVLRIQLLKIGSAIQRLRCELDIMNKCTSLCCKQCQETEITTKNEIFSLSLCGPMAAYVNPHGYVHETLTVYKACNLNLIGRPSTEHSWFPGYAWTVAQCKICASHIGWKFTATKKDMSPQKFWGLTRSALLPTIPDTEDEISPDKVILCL
# B1: 46F_47A_49N_50V_52G_53A_54M_55F_67L_, Q9UKT9 (peptide)
# chain: FACNVCGAMFTQKGNLLRHIKL
# B2: 46F_47F_49D_50Q_52G_53A_54A_55F_67L_, Q9UKT9 (peptide)
# chain: FFCDQCGAAFTQKGNLLRHIKL
# B3: 46L_47A_49E_50I_52G_53F_54V_55C_67L_, Q9UKT9 (peptide)
# chain: LACEICGFVCTQKGNLLRHIKL
# B4: 46L_47W_49E_50I_52G_53F_54V_55C_67L_, Q9UKT9 (peptide)
# chain: LWCEICGFVCTQKGNLLRHIKL
# B5: 46L_47F_49E_50I_52G_53F_54V_55C_67L_, Q9UKT9 (peptide)
# chain: LFCEICGFVCTQKGNLLRHIKL
# B6: 46L_47S_49E_50I_52G_53F_54V_55C_67L_, Q9UKT9 (peptide)
# chain: LSCEICGFVCTQKGNLLRHIKL
# B7: 46L_47Q_49E_50I_52G_53F_54V_55C_67L_, Q9UKT9 (peptide)
# chain: LQCEICGFVCTQKGNLLRHIKL
# B8: 46L_47L_49E_50I_52G_53F_54V_55C_67L_, Q9UKT9 (peptide)
# chain: LLCEICGFVCTQKGNLLRHIKL
# B9: 46L_47C_49E_50I_52G_53F_54V_55C_67L_, Q9UKT9 (peptide)
# chain: LCCEICGFVCTQKGNLLRHIKL
# B10: 46L_47K_49E_50I_52G_53F_54V_55C_67L_, Q9UKT9 (peptide)
# chain: LKCEICGFVCTQKGNLLRHIKL
# B11: 46L_47Y_49E_50I_52G_53F_54V_55C_67L_, Q9UKT9 (peptide)
# chain: LYCEICGFVCTQKGNLLRHIKL
# B12: 46F_47C_49D_50V_52G_53A_54C_55F_67L_, Q9UKT9 (peptide)
# chain: FCCDVCGACFTQKGNLLRHIKL
# B13: 46F_47W_49N_50Q_52G_53A_54K_55F_67L_, Q9UKT9 (peptide)
# chain: FWCNQCGAKFTQKGNLLRHIKL
# B14: 46F_47T_49N_50Q_52G_53R_54L_55F_67L_, Q9UKT9 (peptide)
# chain: FTCNQCGRLFTQKGNLLRHIKL
# B15: 46F_47Y_49P_50I_52G_53R_54V_55F_67L_, Q9UKT9 (peptide)
# chain: FYCPICGRVFTQKGNLLRHIKL
# B16: 46F_47W_49N_50Q_52G_53R_54T_55F_67L_, Q9UKT9 (peptide)
# chain: FWCNQCGRTFTQKGNLLRHIKL
# B17: 46F_47V_49D_50Q_52G_53A_54P_55F_67L_, Q9UKT9 (peptide)
# chain: FVCDQCGAPFTQKGNLLRHIKL
# B18: 46F_47I_49P_50I_52G_53R_54V_55F_67L_, Q9UKT9 (peptide)
# chain: FICPICGRVFTQKGNLLRHIKL
# B19: 46F_47G_49P_50I_52G_53A_54W_55F_67L_, Q9UKT9 (peptide)
# chain: FGCPICGAWFTQKGNLLRHIKL
# B20: 46F_47C_49E_50I_52G_53R_54V_55F_67L_, Q9UKT9 (peptide)
# chain: FCCEICGRVFTQKGNLLRHIKL
# B21: 46F_47F_49E_50I_52G_53A_54S_55F_67L_, Q9UKT9 (peptide)
# chain: FFCEICGASFTQKGNLLRHIKL
# B22: 46F_47L_49E_50I_52G_53A_54S_55F_67L_, Q9UKT9 (peptide)
# chain: FLCEICGASFTQKGNLLRHIKL
# B23: 46F_47N_49E_50I_52G_53A_54S_55F_67L_, Q9UKT9 (peptide)
# chain: FNCEICGASFTQKGNLLRHIKL
# B24: 46F_47R_49E_50I_52G_53A_54S_55F_67L_, Q9UKT9 (peptide)
# chain: FRCEICGASFTQKGNLLRHIKL
# B25: 46F_47V_49E_50I_52G_53A_54S_55F_67L_, Q9UKT9 (peptide)
# chain: FVCEICGASFTQKGNLLRHIKL
# B26: 46F_47F_49E_50I_52G_53H_54S_55F_67L_, Q9UKT9 (peptide)
# chain: FFCEICGHSFTQKGNLLRHIKL
# B27: 46F_47T_49E_50I_52G_53A_54S_55F_67L_, Q9UKT9 (peptide)
# chain: FTCEICGASFTQKGNLLRHIKL
# B28: 46F_47I_49E_50I_52G_53A_54S_55F_67L_, Q9UKT9 (peptide)
# chain: FICEICGASFTQKGNLLRHIKL
# B29: 46F_47A_49E_50I_52G_53A_54S_55F_67L_, Q9UKT9 (peptide)
# chain: FACEICGASFTQKGNLLRHIKL
# B30: 46F_47E_49E_50I_52G_53A_54S_55F_67L_, Q9UKT9 (peptide)
# chain: FECEICGASFTQKGNLLRHIKL
# B31: 46F_47W_49E_50I_52G_53A_54S_55F_67L_, Q9UKT9 (peptide)
# chain: FWCEICGASFTQKGNLLRHIKL
# Target: T1, CRBN, Q96SW2
# Test: log2 fold change of degron read counts, EGFP-low vs EGFP+ sorted cells (limma voom), compound-induced degradation; higher = more compound-induced degradation of the degron-EGFP fusion; degrons are variants of IKZF1/3 zinc finger 2; compound dose not given here
# Details: Jurkat, 18 h
# [1] = compound: compound 19 (5-tert-butyl-thalidomide)
# [2] = compound: compound 22 (5-morpholino-thalidomide)
# [3] = compound: compound 33 (diphenyl IMiD analogue)
# 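Also: pooled lentiviral library of zinc finger degron-EGFP fusions in mCherry-positive Jurkat cells, FACS-sorted after compound exposure, with degron abundance counted by next-generation sequencing.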
sequence,measurement,setting,value
B1,log2 fold change of degron read counts,[1],0.511
same,log2 fold change of degron read counts,[2],-0.724
same,log2 fold change of degron read counts,[3],-0.968
same,log2 fold change of degron read counts,compound: thalidomide,-1.44
B2,log2 fold change of degron read counts,[1],0.0639
same,log2 fold change of degron read counts,[2],-0.343
same,log2 fold change of degron read counts,[3],-0.617
same,log2 fold change of degron read counts,compound: thalidomide,-2.46
B3,log2 fold change of degron read counts,[1],2.04
same,log2 fold change of degron read counts,[2],1.25
same,log2 fold change of degron read counts,[3],-0.215
same,log2 fold change of degron read counts,compound: thalidomide,-0.0645
B4,log2 fold change of degron read counts,[1],2.88
same,log2 fold change of degron read counts,[2],3.17
same,log2 fold change of degron read counts,[3],2.26
same,log2 fold change of degron read counts,compound: thalidomide,0.659
B5,log2 fold change of degron read counts,[1],3.27
same,log2 fold change of degron read counts,[2],3.45
same,log2 fold change of degron read counts,[3],1.38
same,log2 fold change of degron read counts,compound: thalidomide,1.31
B6,log2 fold change of degron read counts,[1],1.2
same,log2 fold change of degron read counts,[2],1.38
same,log2 fold change of degron read counts,[3],0.553
same,log2 fold change of degron read counts,compound: thalidomide,0.403
B7,log2 fold change of degron read counts,[1],-0.0768
same,log2 fold change of degron read counts,[2],1.31
same,log2 fold change of degron read counts,[3],1.38
same,log2 fold change of degron read counts,compound: thalidomide,3.4
B8,log2 fold change of degron read counts,[1],-0.934
same,log2 fold change of degron read counts,[2],-1.38
same,log2 fold change of degron read counts,[3],0.0357
same,log2 fold change of degron read counts,compound: thalidomide,1.04
B9,log2 fold change of degron read counts,[1],0.511
same,log2 fold change of degron read counts,[2],0.955
same,log2 fold change of degron read counts,[3],1.53
same,log2 fold change of degron read counts,compound: thalidomide,1.13
B10,log2 fold change of degron read counts,[1],-1.72
same,log2 fold change of degron read counts,[2],-2.04
same,log2 fold change of degron read counts,[3],-2.48
same,log2 fold change of degron read counts,compound: thalidomide,-0.691
B11,log2 fold change of degron read counts,[1],3.3
same,log2 fold change of degron read counts,[2],3.29
same,log2 fold change of degron read counts,[3],2.43
same,log2 fold change of degron read counts,compound: thalidomide,0.954
B12,log2 fold change of degron read counts,[1],0.633
same,log2 fold change of degron read counts,[2],0.299
same,log2 fold change of degron read counts,[3],1.47
same,log2 fold change of degron read counts,compound: thalidomide,-0.594
B13,log2 fold change of degron read counts,[1],0.0883
same,log2 fold change of degron read counts,[2],0.432
same,log2 fold change of degron read counts,[3],-1.2
same,log2 fold change of degron read counts,compound: thalidomide,-1.53
B14,log2 fold change of degron read counts,[1],-2.58
same,log2 fold change of degron read counts,[2],-2.81
same,log2 fold change of degron read counts,[3],-3.15
same,log2 fold change of degron read counts,compound: thalidomide,-2.31
B15,log2 fold change of degron read counts,[1],-0.29
same,log2 fold change of degron read counts,[2],-0.155
same,log2 fold change of degron read counts,[3],0.579
same,log2 fold change of degron read counts,compound: thalidomide,-1.3
B16,log2 fold change of degron read counts,[1],-1.55
same,log2 fold change of degron read counts,[2],-1.36
same,log2 fold change of degron read counts,[3],-1.37
same,log2 fold change of degron read counts,compound: thalidomide,-1.45
B17,log2 fold change of degron read counts,[1],-1.33
same,log2 fold change of degron read counts,[2],0.669
same,log2 fold change of degron read counts,[3],-0.689
same,log2 fold change of degron read counts,compound: thalidomide,-0.0169
B18,log2 fold change of degron read counts,[1],-1.47
same,log2 fold change of degron read counts,[2],-0.445
same,log2 fold change of degron read counts,[3],0.321
same,log2 fold change of degron read counts,compound: thalidomide,0.637
B19,log2 fold change of degron read counts,[1],1.54
same,log2 fold change of degron read counts,[2],-0.463
same,log2 fold change of degron read counts,[3],1.47
same,log2 fold change of degron read counts,compound: thalidomide,-0.0772
B20,log2 fold change of degron read counts,[1],-1.06
same,log2 fold change of degron read counts,[2],-1.44
same,log2 fold change of degron read counts,[3],-0.0327
same,log2 fold change of degron read counts,compound: thalidomide,-0.334
B21,log2 fold change of degron read counts,[1],3.6
same,log2 fold change of degron read counts,[2],3.72
same,log2 fold change of degron read counts,[3],2.31
same,log2 fold change of degron read counts,compound: thalidomide,1.63
B22,log2 fold change of degron read counts,[1],1.8
same,log2 fold change of degron read counts,[2],-0.0236
same,log2 fold change of degron read counts,[3],1.14
same,log2 fold change of degron read counts,compound: thalidomide,1.42
B23,log2 fold change of degron read counts,[1],3.43
same,log2 fold change of degron read counts,[2],1.63
same,log2 fold change of degron read counts,[3],0.778
same,log2 fold change of degron read counts,compound: thalidomide,0.457
B24,log2 fold change of degron read counts,[1],2.38
same,log2 fold change of degron read counts,[2],1.52
same,log2 fold change of degron read counts,[3],2.01
same,log2 fold change of degron read counts,compound: thalidomide,2.12
B25,log2 fold change of degron read counts,[1],1.36
same,log2 fold change of degron read counts,[2],2.28
same,log2 fold change of degron read counts,[3],1.92
same,log2 fold change of degron read counts,compound: thalidomide,3
B26,log2 fold change of degron read counts,[1],-2.6
same,log2 fold change of degron read counts,[2],-2.19
same,log2 fold change of degron read counts,[3],-2.73
same,log2 fold change of degron read counts,compound: thalidomide,-2.65
B27,log2 fold change of degron read counts,[1],2.27
same,log2 fold change of degron read counts,[2],3.03
same,log2 fold change of degron read counts,[3],2.5
same,log2 fold change of degron read counts,compound: thalidomide,3
B28,log2 fold change of degron read counts,[1],0.541
same,log2 fold change of degron read counts,[2],2.73
same,log2 fold change of degron read counts,[3],2.39
same,log2 fold change of degron read counts,compound: thalidomide,2.95
B29,log2 fold change of degron read counts,[1],3.67
same,log2 fold change of degron read counts,[2],2.8
same,log2 fold change of degron read counts,[3],0.948
same,log2 fold change of degron read counts,compound: thalidomide,1.06
B30,log2 fold change of degron read counts,[1],2.12
same,log2 fold change of degron read counts,[2],-0.516
same,log2 fold change of degron read counts,[3],1.74
same,log2 fold change of degron read counts,compound: thalidomide,2.43
B31,log2 fold change of degron read counts,[1],3.83
same,log2 fold change of degron read counts,[2],3.81
same,log2 fold change of degron read counts,[3],2.56
same,log2 fold change of degron read counts,compound: thalidomide,1.42
